AHR act – human AHR activation; activation, % at 5 µM; AHR-responsive luciferase reporter cells, luminescence; hit rate 2.5% among 320,000; P35869; in the data active = activation above about 47%;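 note: 0% = vehicle wells and 100% = reference agonist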
hgDAF12 agonist – hgDAF-12 agonism, primary luciferase screen. HEK293 GAL4-hgDAF12 UAS-luciferase reporter, agonist luminescence; normalized to butyrate control. activation, % at 6.8 µM. hit rate 1.8% among 370,000. AID 687014;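 active = activation above a cutoff set at the mean of all screened compounds plus 3 SD, cut at about 10% in these data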;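 note: 0% = DMSO wells and 100% = sodium butyrate wells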
DAX1 inh-1 – inhibits human nuclear receptor DAX1; HEK293 Gal4-DAX1 luciferase reporter, luminescence; inhibition, % at 6.75 µM; hit rate 0.99% among 340,000; AID 504766;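 active = inhibition above the mean over all tested compounds plus 3 SD, cut at about 4.2% in these data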;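 note: 0% = DAX1-transfected cells with DMSO and 100% = empty-vector control cells with DMSO; inhibition shows as a rise in luminescence from relieved DAX1 repression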
DAX1 inh-2 – blocks DAX1 repression of SF-1 activated StAR promoter; HEK293T StAR-luciferase reporter, SF-1/DAX-1 repression relief; inhibition, % at 6.8 µM; hit rate 1.1% among 370,000;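 active = inhibition above the mean over all tested compounds plus 3 SD, cut at about 3.6% in these data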;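 note: 0% = DAX-1 cells with DMSO and 100% = cells lacking DAX-1 with DMSO; higher inhibition means more luminescence from relief of DAX-1 repression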
hcDAF-12 act – activates DAF-12 receptor from parasite H. contortus. AID 652067. hit rate 1.4% among 370,000. HEK293 hcDAF-12 lit1-tk-luc reporter, luminescence; 0% DMSO, 100% Δ7-dafachronic acid. activation, % at 6.8 µM;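 active = activation above the mean of all tested compounds plus 3 SD, cut at about 5.5% in these data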;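 note: 100% = response to 3 µM Δ7-dafachronic acid high control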
ssDAF12 agonist – S. stercoralis DAF-12 activation, primary screen; HEK293 ssDAF-12/GRIP1 lit1-tk-luc reporter, luminescence; % of 3 µM dafachronic acid response; activation, % at 6.8 µM; hit rate 1% among 370,000; AID 652126;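 active = activation above the mean over all tested compounds plus 3 SD, cut at about 0.9% in these data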;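 note: 0% = DMSO-only wells and 100% = 3 µM delta7-dafachronic acid wells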
An asterisk follows results filed as active; . = no result shown. Most compounds without a hit are left out; they make up all but 5.7% or so of the library.

SMILES	AHR act	hgDAF12 agonist	DAX1 inh-1	DAX1 inh-2	hcDAF-12 act	ssDAF12 agonist
O=C(COc1ccccc1)Nc1nc(-c2ccncc2)cs1	6	-1	0	-1	-2	-1
COC(=O)[C@@H](Cc1ccccc1)NC(=O)NCCc1ccc(OC)c(OC)c1	1	2	4.3*	-1	0	-1
Cn1c(O)c(N=NC(=O)CNC(=O)c2ccccc2)c2ccccc21	3	-2	0	0	-1	-2
Fc1ccc(NC(=S)N2CCc3ccccc3C2)c(F)c1	41	1	5.6*	1	3	0
Cc1cc(NC(=O)c2ccccc2)ccc1NC(=O)c1ccccc1Cl	22	0	0	-1	-3	-2
COc1cc(SC)ccc1C(=O)NCCCn1ccnc1	59*	1	0	0	0	-1
CCOC(=O)C1C(=O)OC(C)(C)C1C(C)C(=O)c1ccccc1 (configuration not stated)	1	0	0	0	0	0
C=CCNc1ncnc2c1ncn2[C@H]1CN(CCOC)C[C@@H](CO)O1	.	0	.	0	2	-1
CCN1CCN(C(=O)/C=C/c2ccc(C(C)C)cc2)CC1	0	1	0	0	-1	-1
CCCCNC(=S)N/N=C/c1ccc(C)s1	75*	5	1	2	1	-1
Cc1cc(C)c2nc(NC(=O)C3CC(=O)N(Cc4ccco4)C3)sc2c1 (configuration not stated)	26	3	-1	-1	0	-2
Cc1onc(C(=O)Nc2sc3c(c2C#N)CCCC3)c1[N+](=O)[O-]	18	0	-1	-1	0	-1
CC(=O)N1CCCc2cc(S(=O)(=O)N3CCCC3)ccc21	2	-1	0	0	1	-1
OC(C#CCCN1CCCCC1)(c1ccccc1)C1CCCCC1 (configuration not stated)	1	-2	5.0*	0	1	-1
CN(C)CCNc1nc2sc3c(c2c(=O)n1CCc1ccccc1)CCCCC3	5	2	7.0*	1	-1	-1
COc1ccc2c(c1)C1=NN(/C(C)=C/C(C)=O)C(c3cccc(F)c3)C1CC2 (configuration not stated)	97*	3	1	-1	3	1
Cc1ccnc(NC(=O)Cn2cc([N+](=O)[O-])cn2)c1	-2	11*	2	4	4	-1
O=C1C=C(c2ccccc2)CC(/C=C/c2ccccc2)C1 (configuration not stated)	75*	1	0	1	0	-1
O=c1cc(-c2cccc(Cl)c2)oc2cccc(O)c12	34	3	0	1	3	0
Cc1cc(C)n2cc(CSc3nnc(-c4ccccc4)o3)nc2n1	3	2	1	0	0	0
Cc1[nH]ccc2cc3nc4ccccc4c3cc12	.	3	-1	-2	5.7*	1
COc1ccc(C(=O)/C=C/c2ccc3c(c2)OCCO3)cc1	2	2	4	0	0	0
COc1ccc2c(c1)OC/C(=C/c1cccs1)C2=O	6	10	2	4.2*	3	0
COc1cc(C=O)ccc1OCc1ccc(Cl)nc1	-1	11*	2	1	0	-1
Cc1c(S(=O)(=O)Nc2ccc3c(c2)OCCO3)c(=O)n(C)c(=O)n1C	-1	-2	1	1	1	-1
SMILES	AHR act	hgDAF12 agonist	DAX1 inh-1	DAX1 inh-2	hcDAF-12 act	ssDAF12 agonist
CCOC(=O)C1CCCN(C(=O)c2ccc(SC(F)(F)F)cc2)CC1 (configuration not stated)	.	-6	.	-2	0	-2
CC1=NN(C(N)=S)C(=O)C1N=Nc1ccccc1C (configuration not stated)	57*	3	-1	1	1	-1
CC(=O)Nc1ccc(SC[C@H](CC(C)C)N2CCN(CCc3ccccc3)CCC2=O)cc1	48*	-2	1	0	-1	-1
COc1cccc(OCc2nnc(-c3cccs3)o2)c1	8	3	0	3	0	-1
Cc1ccnc(NC(=O)c2ccc3[nH]c(=O)c(=O)[nH]c3c2)c1	8	2	0	0	1	3.3*
CCC(=O)N1CCC1(C)C(=O)Nc1cc(-c2ccccc2)nn1C (configuration not stated)	.	11*	.	3	-1	-1
CC(=O)Nc1ccc(S(=O)(=O)N2CN(c3ccc(C)cc3)c3nc4ccccc4nc32)cc1	1	2	-1	-1	2	0
CNC(=S)N=Nc1c(O)[nH]c2ccccc12	40	0	0	-1	5.6*	-1
CC1=NN(c2ccccc2)C(=O)C1=C(C)C	4	0	2	-1	3	-1
COc1ccccc1NC(=O)c1ccc(S(=O)(=O)N(C)C)cc1	10	-2	1	0	-1	-2
COc1cc2c(cc1C1C(C#N)=C(N)OC3=C1C(=O)CC(C)(C)C3)OCO2 (configuration not stated)	0	-2	4.9*	0	-1	-1
C/C(=N/NC(=O)c1ccoc1C)C12CC3CC(CC(C3)C1)C2	9	13*	1	3	4	1
COc1cccc2cc(C(=O)OCC(=O)N3CC(C)OC(C)C3)c(=O)oc12 (configuration not stated)	10	10	5.5*	3	5.7*	-1
NC(=O)C1CCN(c2nc(-c3ccccc3Br)cs2)CC1	65*	3	.	0	1	-1
COc1ccc(/C=C/c2nc(-c3ccccc3)cc(=O)[nH]2)cc1	76*	1	4	0	0	-2
CCC1(CC)NC(=O)N(CC(=O)OCC(=O)Nc2cc(C)ccc2C)C1=O	2	-1	-1	-1	-2	-1
CC(=O)c1c(O)c2ccccc2n(C)c1=O	12	1	1	0	5	0
Cc1ccc(N2CC(C(=O)Nc3nccs3)CC2=O)cc1 (configuration not stated)	1	0	0	0	-1	-1
Cc1cc(N=Nc2c(O)c3ccccc3[nH]c2=O)ccc1N=Nc1ccc(C(=O)N(C)C)cc1	.	3	1	0	4	0
Cc1cc(NC(=O)CCC(=O)N(Cc2ccco2)C(C(=O)NC2CCCCC2)c2cccs2)no1 (configuration not stated)	0	2	-1	0	-2	-1
CC(O)CNc1nc2sc3c(c2c(=O)n1CCc1ccccc1)CCCCC3 (configuration not stated)	5	2	6.5*	-1	0	-1

Source: PubChem BioAssay (The Scripps Research Institute Molecular Screening Center)
